Assay outcomes as filed in PubChem BioAssay.
Shown are actives, neighbours in structure and some others; about 22% of the full set was active somewhere.
CYP2C9 activ – activators of human CYP2C9. P11712. recombinant CYP2C9, luciferin-H conversion, luminescence; active compounds read high; factor 1 = untreated enzyme, 0 = blocked. activation factor at 5 µM. hit rate 1.4% among 96,000;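 active = activation factor of 2 or more for CYP2C9 at a 5 µM dose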;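 note: 0 = sulfaphenazole-blocked wells and 1 = vehicle-only wells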
CYP2C19 act – activators of human cytochrome P450 2C19 | recombinant CYP2C19, luciferin-H EGE luminescence; active compounds read high; 0 = fully inhibited enzyme, 1 = untreated enzyme | 96,000 tested, under 10 active | P33261 | activation factor at 5 µM;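 active = activation factor of at least 2 at 5 µM in the primary screen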;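 note: 0 = wells with 2.5 mM tranylcypromine and 1 = vehicle-only wells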
Target sequence (P33261 whole entry, looked up): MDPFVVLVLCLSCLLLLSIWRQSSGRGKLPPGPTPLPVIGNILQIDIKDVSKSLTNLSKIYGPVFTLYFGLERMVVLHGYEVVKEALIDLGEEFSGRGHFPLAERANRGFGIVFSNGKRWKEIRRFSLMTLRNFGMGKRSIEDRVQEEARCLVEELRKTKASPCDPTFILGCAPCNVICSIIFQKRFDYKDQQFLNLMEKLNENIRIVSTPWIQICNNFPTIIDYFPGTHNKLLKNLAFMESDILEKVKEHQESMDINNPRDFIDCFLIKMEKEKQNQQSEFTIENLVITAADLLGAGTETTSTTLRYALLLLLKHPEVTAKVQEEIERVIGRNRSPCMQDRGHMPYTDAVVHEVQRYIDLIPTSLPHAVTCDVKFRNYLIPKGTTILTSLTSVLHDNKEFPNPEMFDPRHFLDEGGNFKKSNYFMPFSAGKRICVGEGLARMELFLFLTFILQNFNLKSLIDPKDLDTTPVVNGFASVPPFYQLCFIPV
CYP2C9 inhib – inhibitors of human CYP2C9; P11712; CYP2C9 Supersomes, luciferin-H conversion, luminescence; inhibition, % at 5 µM; hit rate 20% among 96,000; AID 777;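 active = blocking of liver enzyme CYP2C9 beyond about 50% at 5 µM, limit read from the data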
Measles CPE – protection of cells from measles virus | Measles virus-infected cells, CPE protection, absorbance | protection (pct of control), % at 4 µM | hit rate 1.5% among 140,000 | AID 841; in the data active = protection mostly above about 24%, no sharp cut-off; inactive = mostly below about 26%
CYP2C19 inh – human CYP2C19 inhibition | P33261 | CYP2C19 Supersomes, luciferin-H EGE luminescence, 30 min | inhibition, % at 5 µM | hit rate 21% among 96,000 | AID 778;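 active = CYP2C19 inhibition above a set limit at 5 µM in the primary screen, cut at about 50% in these data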;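 note: plate controls were negative control wells for no effect and 2.5 mM tranylcypromine positive control for full effect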
* = called active by the depositor; · = no result shown.

SMILES | CYP2C9 activ | CYP2C19 act | CYP2C9 inhib | Measles CPE | CYP2C19 inh
Cc1cc(S(=O)(=O)Nc2ccc(N(C)C)cc2)c(C)s1 | 0 | 0 | 100* | 7 | 100*
CCC(=O)NC(Cc1ccccc1)c1ccc2c(c1)OCCCO2 (stereo not drawn) | · | · | · | 4 | ·
Cc1cc(C)cc(OCC(=O)Nc2nonc2NC(=O)COc2cc(C)cc(C)c2)c1 | 0.4 | 0.6 | 64* | 4 | 42
Cc1ccc([N+](=O)[O-])cc1NC(=O)CCCOc1ccccc1 | 2.3* | 0.7 | -130 | 6 | 31
COC(=O)c1cc(CSc2nc3ccccc3[nH]2)oc1C | 0.1 | 0 | 87* | 5 | 98*
O=C(c1ccc(Cl)nc1)N1CCc2ccccc2C1 | 0.5 | 0 | 47 | 12 | 98*
Cn1nnnc1SCCNCc1cc(Cl)ccc1OCc1ccccc1 | · | · | · | 0 | ·
COc1ccc(CCNC(=O)CCNS(=O)(=O)c2ccc3c(c2)CCN3C(C)=O)cc1OC | 0.4 | 0.9 | 61* | 18 | 9
COc1cccc(C2CC(=O)Nc3c2c(=O)n(C)c(=O)n3C)c1OC (stereo not drawn) | 1 | 1.1 | -1 | 24 | -6
Cc1occc1-c1nnc(SCC(N)=O)n1Cc1ccccc1 | 1 | 0.9 | 2 | 9 | 11
CCN(CC)S(=O)(=O)c1ccc(S(=O)(=O)Nc2ccc(C(=O)N3CCCC3)cc2)cc1 | 0 | 0.5 | 99* | 13 | 51*
COCCNC(=O)C(c1ccco1)N(C(=O)Cn1nnc2ccccc21)c1cccc(C)c1C (stereo not drawn) | 1 | 1 | 3 | 6 | 3
CCOC(=O)CSc1ncc(OC)c(Sc2ccc(OC)cc2)n1 | 0.2 | 0.6 | 84* | 9 | 40
OC(c1ccc(Cl)cc1Cl)C(Cc1cccnc1)n1cncn1 (stereo not drawn) | 0.9 | 0.1 | 9 | 14 | 86*
Cc1cc(=O)oc2cc(OC(=O)CCN3C(=O)c4ccccc4C3=O)ccc12 | 0.9 | 0.9 | 11 | 6 | 11
CC(=O)N1CCC(N(CCN2CCOCC2)C(=S)Nc2cccc(C)c2C)CC1 | · | · | · | 2 | ·
COc1ccc(N2C(=O)CC(Sc3nccc(C)n3)C2=O)cc1 (stereo not drawn) | 1 | 0.8 | 0 | 16 | 19
Cn1c(N)c(C(=O)COC(=O)CSc2ccc3ccccc3c2)c(=O)n(C)c1=O | · | · | · | 8 | ·
CCOC(=O)C1=C(c2cccc(Oc3ccccc3)c2)NC(=S)NC1C (stereo not drawn) | 0 | 0 | 99* | 30 | 100*
C/C(=N\N1CCN(C2c3ccccc3-c3ccccc32)CC1)c1cccnc1 | 0.3 | 0.3 | 73* | 13 | 66*
O=C(NC1CCCCC1)C1CCCN(S(=O)(=O)c2cnc[nH]2)C1 (stereo not drawn) | 0.7 | 0.4 | 28 | 8 | 60*
CN(C)CC(C)(C)CNS(=O)(=O)c1cccc(Cl)c1Cl | 0.7 | 0.2 | 32 | 5 | 77*
COC(=O)c1[nH]c2ccc(C)cc2c1NC(=O)CN1CCCC(C)(C)C1 | 0.8 | 0.6 | 18 | 3 | 39
O=C(CCCCn1c(=O)c2ccccc2n(CC(=O)NC2CCCC2)c1=O)NC1CCCC1 | 0.4 | 0.8 | 62* | 88* | 18
CCC1(C)NC(=O)N(CC(=O)Nc2sc3c(c2C(N)=O)CCC3)C1=O (stereo not drawn) | 0.5 | 0.5 | 49 | 4 | 49
SMILES | CYP2C9 activ | CYP2C19 act | CYP2C9 inhib | Measles CPE | CYP2C19 inh
Cc1ccc(C(C(=O)NCc2ccccc2)N(Cc2cccs2)C(=O)c2ccc3c(c2)OCCO3)cc1 (stereo not drawn) | · | · | · | 14 | ·
Cc1ccccc1N1CCN(Cc2c(C#N)c3ccccc3n2C)CC1 | 1 | 0.3 | -4 | 2 | 67*
CCCS(=O)(=O)N1CCn2c(nc3ccccc32)C1 | 0.8 | 0.7 | 15 | 0 | 34
O=C1CCC(C(=O)O)(c2ccccc2)C1 (stereo not drawn) | 1 | 1.2 | -4 | 2 | -16
COc1ccc(C(=O)CSc2nnc(-c3ccccn3)n2Cc2ccco2)cc1 | 0.3 | 0.7 | 66* | 4 | 29
C=CCc1c(C)nc(SC)nc1Nc1ccc(C(C)=O)cc1 | 0 | 0.1 | 97* | 3 | 94*
Nc1cc(C(F)(F)F)ccc1C(=O)O | · | · | · | 12 | ·
Cc1ccccc1Cn1c(C(C)O)nc2ccccc21 (stereo not drawn) | 1 | 0.4 | -3 | 13 | 59*
CCOC(=O)C(=O)/C(=C\N(C)C)c1onc(-c2c(Cl)cccc2Cl)c1C(=O)OC | 0.1 | 0.5 | 91* | 11 | 55*
COCCn1nnnc1C(C(C)C)N(Cc1ccccc1)Cc1cc2cc(OC)ccc2[nH]c1=O (stereo not drawn) | 0.2 | 0.2 | 84* | 10 | 77*
COc1ccc(N/C(=N/c2nc(C)cc(C)n2)NC(=O)Nc2ccc(Cl)c(Cl)c2)c(OC)c1 | · | · | · | 7 | ·
CCOc1cc(C#N)c(NC(=O)Cn2nnc3ccccc32)cc1OCC | 0.9 | 1.1 | 12 | 9 | -8
O=C(CCN1C(=O)COc2ccccc21)NCCN1CCN(c2ccccc2F)CC1 | 1.1 | 1 | -11 | 7 | 0
CCCCNC(=O)Nc1cc(C(=O)OC)ccc1C | 1.1 | 0.9 | -6 | 10 | 13
CCCC(=O)NC(NC(=S)Nc1ccc(S(N)(=O)=O)cc1)C(Cl)(Cl)Cl (stereo not drawn) | · | · | · | 14 | ·
COc1ccc2c3c(c(=O)oc2c1OCC(N)=O)CCCC3 | 2.5* | 0.9 | -145 | 14 | 11
O=C(Nc1ccc(Cl)cc1)c1cnc(-c2ccccc2)nc1-c1ccccc1 | 0.6 | 0.9 | 37 | 2 | 14
Cc1cccc(OCCCC(=O)NC(C)c2ccccc2)c1 (stereo not drawn) | 1.5 | 0.5 | -52 | 2 | 46
CC1CCCC(C)N1C(=O)COc1ccc(-c2nnco2)cc1 (stereo not drawn) | 1 | 1 | 3 | 8 | 2
CC1CCN(CC(=O)Nc2ccccc2Sc2ccccc2)CC1 | · | · | · | 5 | ·
COc1ccc(CCNC(=O)COC(=O)c2ccco2)cc1OC | 1.1 | 1 | -10 | 39* | -1
CCOc1cc(-c2c(C#N)c(=O)[nH]c3c2c(C)nn3-c2ccc(F)cc2)ccc1O | 0.1 | 0.9 | 91* | 1 | 12
O=C(NCc1ccco1)C1CCN(C(=O)c2cc3sccc3n2Cc2ccc(Cl)cc2)CC1 | 0.2 | 0.4 | 77* | 4 | 65*
Nc1nonc1-n1nnc(C(=O)N/N=C/c2ccccc2)c1CSc1ccc(Cl)cc1 | · | · | · | 9 | ·
O=C(CCS(=O)(=O)c1ccccc1)Nc1ccccc1-c1nc2ccccc2s1 | · | · | · | 16 | ·
Cc1nnc(SCC(=O)N2c3ccccc3Sc3ccccc32)n1N | 1 | 0.8 | 3 | 20 | 22
CC(=O)c1ccc(N2CCN(C(=O)CCS(=O)(=O)c3ccc(C)cc3)CC2)cc1 | 1.1 | 0.8 | -7 | 47* | 21
